Screening results deposited in PubChem by National Center for Advancing Translational Sciences (NCATS).
D1 antagonist: blocks dopamine activation of the human D1 receptor; activity change, negative = inhibition, % at 10 µM; HEK293 TREx D1 cells, calcium flux, dopamine EC80; active compounds read low; 360,000 compounds, 3.2% hits; P21728; in the data active = activity change below about -30%; note: % is set by controls: 0 for no effect and ±100 for the full control effect
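Antagonism measured as reduced calcium response to an EC80 dopamine addition following 180 s compound pre-read; cells were inducible HEK293 Trex D1 plated overnight at 30 C, read kinetically at 1 cycle/sec.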
D1 PAM: human D1 dopamine receptor positive modulation; P21728; HEK293 TREx D1 cells, calcium flux, dopamine EC20 potentiation; potentiation, % at 10 µM; 360,000 compounds, 0.036% hits; AID 504651; in the data active = potentiation above about 30%; note: 0% is about no effect
DRD3 antagonist: blocks the human D3 dopamine receptor. P35462. D3R cells, DiscoveRx beta-arrestin luminescence, antagonist mode; active compounds read low. max response, negative = inhibition, %. 360,000 compounds, 2.5% hits. AID 652054; in the data active = max response below about -50%; note: % is set by controls: 0 for no effect and ±100 for the full control effect
Target sequence (P35462 whole entry, looked up): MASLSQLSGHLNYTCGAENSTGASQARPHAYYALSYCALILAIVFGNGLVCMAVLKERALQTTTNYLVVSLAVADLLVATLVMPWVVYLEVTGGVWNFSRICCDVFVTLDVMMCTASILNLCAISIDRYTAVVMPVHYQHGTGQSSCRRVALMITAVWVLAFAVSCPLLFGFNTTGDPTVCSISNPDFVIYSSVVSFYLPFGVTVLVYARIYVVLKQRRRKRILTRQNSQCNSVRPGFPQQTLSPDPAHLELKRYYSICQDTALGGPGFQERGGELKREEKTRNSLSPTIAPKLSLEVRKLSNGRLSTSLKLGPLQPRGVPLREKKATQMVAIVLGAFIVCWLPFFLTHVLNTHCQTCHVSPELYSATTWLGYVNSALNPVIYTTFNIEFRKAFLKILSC
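Cells plated overnight at 1500 cells/well, then exposed to library compounds with dopamine controls for 90 minutes at 37 degrees C. DiscoveRx reagent added for 30–60 minutes at room temperature; luminescence read, quantitative HTS format.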
DRD3 agonist: D3 dopamine receptor (human) agonism; P35462; D3R DiscoveRx beta-arrestin cells, luminescence, 90 min; max activation, %; 410,000 compounds, 0.58% hits; in the data active = max activation above about 30%; note: 0% is about no effect
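Agonist-mode cell screen: cells plated at 1500/well and incubated overnight at 37 °C, then exposed to library compounds for 90 min at 37 °C. Detection reagent was added for 30–60 min at room temperature, and luminescence was read.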
D1 agonist: human D1 receptor agonism | 360,000 compounds, 1% hits | activation, % at 2 µM | P21728 | HEK293 T-REx D1 cells, calcium flux, agonist mode; in the data active = activation above about 30%; note: 0% is about no effect
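Agonism was scored from calcium flux recorded over 180 s (1 read/s) after pintool compound addition, following a 10-cycle baseline. Cells were inducible force-coupled HEK293 TREx D1, plated overnight at 30 C and loaded with no-wash calcium dye.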
Active calls of the source: *; ? = inconclusive; . = no result shown; ! = a repeat was not active. Only some compounds are listed: those with a hit (about 6.1% of all), similar ones and a draw of the others.

SMILES	D1 antagonist	D1 PAM	DRD3 antagonist	DRD3 agonist	D1 agonist
Cc1ccc(-c2csc(/C(C#N)=C/c3ccccc3Cl)n2)cc1	7.7	-0.1	.	3.4	9.9
COc1nc(-c2ccccc2)cc(-c2ccc(OC)c(OC)c2)n1	7.2	2.0	54.9	98.3*	1.9
CC1(C)CC(=O)C(C=Nc2cccnc2/N=C/C2=C(O)CC(C)(C)CC2=O)=C(O)C1	16.1	-4.0	-143.1*	-46.3	7.2
c1ccc(N2CCN(c3nc(NCc4ccco4)c4ccccc4n3)CC2)cc1	-77.6*	-16.5	-20.7	-16.6	1.2
COc1cccc(NC(=O)CSc2nc3n[nH]c(C)c3c(=N)n2-c2cccc(OC)c2)c1	-30.9*	-9.0	59.6	8.3	2.2
Cc1cc(C)n2ncc(C(=O)NCCc3ccccc3)c2n1	-32.9*	3.8	-9.3	-6.0	-0.1
CN(C)S(=O)(=O)N(CC(=O)Nc1cccc(F)c1)c1ccccc1	-2.5	0.6	-8.2	7.1	4.3
CCc1nn(CC(=O)NCCCN2CCN(CC)CC2)c(=O)c2cc3occc3n12	-34.9*!	-2.7	-19.0	0.5	2.4
Cc1ccccc1C(=O)NCc1ccc2c(c1)CCN2C(=O)c1ccccc1	-40.9*	-4.2	.	-5.6	8.0
CC(=O)C1=C(C)NC(SCC(N)=O)=C(C#N)C1c1cccs1 (stereo not given)	-0.2	-1.5	?	-30.2	0.4
O=C(NCCN1CCOCC1)C1CCN(S(=O)(=O)N2CCCC2)CC1	13.4	-0.8	6.8	2.2	1.5
CC1(C)CC(=O)C2=C(C1)c1c(ccc3ccccc13)NC2c1ccco1 (stereo not given)	-10.8	30.3*	8.9	-16.8	-1.4
COc1ccc(-c2oc3ncnc(NCCN4CCOCC4)c3c2-c2ccc(OC)cc2)cc1	21.0	-6.0	-13.2	-0.5	-0.7
O=C(CN1CCN(c2ccc([N+](=O)[O-])cc2)CC1)Nc1nccs1	-31.6*	7.3	24.2	6.7	8.4
CCCc1cc(C(=O)Nc2cccc(Cl)c2)no1	3.6	-6.2	?	-10.9	-0.5
O=C(CCC(=O)c1ccc(F)cc1)NN1C(=O)NC2(CCCCC2)C1=O	-0.7	-0.6	5.4	7.2	0.1
O=S(=O)(c1cccs1)N1CCCc2cccc(O)c21	-3.6	-2.5	-72.7*	-3.1	4.4
COc1ccc(CNCc2ccco2)cc1OCc1ccccc1	-3.5	-4.5	-20.9	-12.6	44.1*
CCCN(CC1CC1)C(=O)COC(=O)c1[nH]c(C)c(C(=O)OCC)c1C	15.4	-6.8	6.8	15.0	30.1*
CC(CCc1ccccc1)NC(=O)CN(C)Cc1ccccc1F (stereo not given)	8.6	-3.6	-0.9	41.2*	1.9
CC(=O)c1cccc(NC(=O)CN2C(=O)COc3ccc(Cl)cc32)c1	-12.4	3.5	-94.5*	-11.2	7.3
Cc1ccc(Cc2c(C)nc3nc(SCC(=O)NCCC(C)C)nn3c2C)cc1	16.7	0.8	.	-9.2	-0.9
Clc1ccc(OCCN2CCOCC2)cc1Cl	-6.5	1.6	-66.4*	1.0	4.9
Cc1ccc2nc(CCl)[n+]([O-])c(-c3ccccc3)c2c1	-38.1*	-7.0	-4.4	-9.5	2.9
CCN(c1ccccc1)S(=O)(=O)c1cccc(C(=O)NCC2(N(C)C)CCCCC2)c1	-4.1	-0.7	-1.8	-5.9	2.8
SMILES	D1 antagonist	D1 PAM	DRD3 antagonist	DRD3 agonist	D1 agonist
O=C(NCC(=O)N1CCN(Cc2c(F)cccc2Cl)CC1)c1cccs1	.	.	0.0	-1.2	.
CCOC(=O)c1ccccc1NC(=O)CSc1nnc(CC)n2c1cc1occc12	8.2	0.9	.	5.1	1.3
COCCN(C(=O)c1cc(-c2ccc(F)cc2)nc2ccccc12)c1c(N)n(CC(C)C)c(=O)[nH]c1=O	.	.	-7.1	3.8	.
O=C(CCCN1C(=O)C(c2ccccc2)Oc2cccnc21)Nc1cccc(F)c1 (stereo not given)	-44.1*	-7.2	2.9	4.1	2.2
Cc1ccc(NC(=O)Cc2noc3ccccc23)cc1	-0.4	-1.0	3.0	9.9	1.9
COc1ccc(NC(=S)NCCc2c[nH]c3ccccc23)c(OC)c1	-36.2*	-2.9	14.7	-1.6	8.1
c1ccc2c(Nc3nc(N4CCOCC4)c4ccccc4n3)cccc2c1	-47.7*	-22.1	2.0	-5.4	0.8
c1ccc(-c2ccccc2OCCCN2CCCCC2)cc1	-54.4*	-2.6	0.0	-4.3	15.4
Cc1ccc2oc(C(=O)NCc3ccccc3)cc(=O)c2c1	0.1	-3.0	-1.3	6.3	3.8
Cc1ccccc1S(=O)(=O)NC(=O)C1(C)CCN1C(=O)c1cccc2ccccc12 (stereo not given)	.	.	-13.2	2.4	.
CCOC(=O)Nc1ccc2c(c1)N(C(=O)OC)c1ccccc1CC2	15.2	-7.9	-20.8	0.7	1.1
C=CCO/N=C(/CCC)C1=C(N)CC(C)(C)CC1=O	-1.4	1.1	-8.4	-2.0	0.5
O=[N+]([O-])c1ccc(P(=O)(Cc2ccccc2)c2ccccc2O)cc1 (stereo not given)	-34.4*	-5.6	-14.0	-7.5	-0.4
Cc1ccc(S(=O)(=O)N2CCOCC2)cc1NC(=O)CN1C(=O)NC(C)(c2ccc(Cl)cc2Cl)C1=O (stereo not given)	.	.	?	4.7	.
O=C(c1ccccc1Cl)N(C(=O)c1ccccc1Cl)c1nccc(-c2cccs2)n1	-5.1	3.5	10.9	0.5	2.2
CN(C)C(=O)N(CCCN1CCOCC1)Cc1cccc2ccccc12	-48.9*	-14.3	8.3	-3.3	1.5
CN(Cc1nc(-c2ccccc2)no1)C(=O)c1ccco1	-10.5	.	1.2	0.7	10.9
COc1ccc(OC)c(CN2CCN(Cc3cccc4ccccc34)CC2)c1	-67.3*	-15.2	-54.5*	-0.6	2.4
Cc1ccc(CN2CCNC(=O)C2CC(=O)N(C)C2CCOCC2)cc1 (stereo not given)	-33.1*	-5.7	2.3	-2.9	2.4
C=C(C)n1c(=O)n(Cc2ccccc2C)c2ccccc21	9.9	1.0	13.4	5.8	93.1*
COc1cc(-c2noc(C)c2-c2ccc3[nH]ccc3c2)cc(OC)c1OC	-18.3	4.4	-24.8	-35.6	6.7
O=C(O)c1cc(C(=O)O)cc(-c2ccc(/C=c3/sc4nc5ccccc5n4c3=O)o2)c1	11.2	1.5	-0.7	-0.3	3.9
